# Source: the supplement of paper PMC4022240
# ± gives the standard deviation.
# Legend:
# Assay in all cases: peptide microarray binding signal (635 nm), min-max normalized on array (fraction of array maximum); higher = stronger binding
# Settings in all cases: peptide region: H3 1-13
# [1] = target: T1, HaloTag-ATRX ADD domain (163-292)
# T1 chain: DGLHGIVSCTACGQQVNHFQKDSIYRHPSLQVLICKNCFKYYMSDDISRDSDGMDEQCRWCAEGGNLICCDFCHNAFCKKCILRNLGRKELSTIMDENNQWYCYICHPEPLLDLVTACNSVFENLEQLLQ
# Procedure: (§1)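 Histone 13-mer peptides were synthesized as cellulose conjugates with a C-terminal 20-atom PEG linker and printed in triplicate on nitrocellulose. The sequence given is the unmodified backbone; PTMs (Kme1/2/3, Kac, Sph/Tph, Rme/Rme2a/Rme2s, Rcit) are listed in the label and the 'peptide modifications' condition. Slides were probed at 4 °C for 1 h with biotin-labelled (HQ)5-HaloTag reader fusions (ATRX-ADD, ING2-PHD) then streptavidin-Alexa647, or with rabbit histone antibodies then anti-rabbit Alexa647. The mean 635 nm signal of the triplicate spots was scaled 0-1 between the lowest and highest values on each array.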
# [2] = target: HaloTag-ING2 PHD (mouse Ing2 200-280)
# Procedure: as §1
# [3] = target: anti-H3K4me3 antibody ab8580
# Procedure: as §1
# [4] = target: anti-H3K9me3 antibody ab8898
# Procedure: as §1
# [5] = peptide modifications: H3R2me2s H3K4me3, binder concentration: 1:2,000 dilution
# [6] = peptide modifications: H3R2me2s H3K4me3, binder concentration: 1:10,000 dilution
# [7] = peptide modifications: H3R2me2s H3K4me2, binder concentration: 1:2,000 dilution
# [8] = peptide modifications: H3R2me2s H3K4me2, binder concentration: 1:10,000 dilution
# [9] = peptide modifications: H3R2me2a H3T6ph, binder concentration: 1:2,000 dilution
# [10] = peptide modifications: H3R2me2a H3T6ph, binder concentration: 1:10,000 dilution
# [11] = peptide modifications: H3R2me2s H3T3ph, binder concentration: 1:2,000 dilution
# [12] = peptide modifications: H3R2me2s H3T3ph, binder concentration: 1:10,000 dilution
# [13] = peptide modifications: H3R2me2s H3K9me2, binder concentration: 1:2,000 dilution
# [14] = peptide modifications: H3R2me2s H3K9me2, binder concentration: 1:10,000 dilution
# [15] = peptide modifications: H3R2me2s H3T6ph, binder concentration: 1:2,000 dilution
# [16] = peptide modifications: H3R2me2s H3T6ph, binder concentration: 1:10,000 dilution
# [17] = peptide modifications: H3R2me2s H3K4me1, binder concentration: 1:2,000 dilution
# [18] = peptide modifications: H3R2me2s H3K4me1, binder concentration: 1:10,000 dilution
# [19] = peptide modifications: H3R2me2a, binder concentration: 1:2,000 dilution
# [20] = peptide modifications: H3R2me2a, binder concentration: 1:10,000 dilution
# [21] = peptide modifications: H3R2me2a H3K9me2, binder concentration: 1:2,000 dilution
# [22] = peptide modifications: H3R2me2a H3K9me2, binder concentration: 1:10,000 dilution
# [23] = peptide modifications: H3R2me2s H3K9ac, binder concentration: 1:2,000 dilution
# [24] = peptide modifications: H3R2me2s H3K9ac, binder concentration: 1:10,000 dilution
binder,measurement,setting,value
ARTKQTARKSTGG [H3 1-13 A Rme2s T Kme3 Q T A R K S T G G],peptide microarray binding signal,"[1]; peptide modifications: H3R2me2s H3K4me3, binder concentration: 50 nM",0.00893 ± 9.3e-05
same,peptide microarray binding signal,"[1]; peptide modifications: H3R2me2s H3K4me3, binder concentration: 500 nM",0.0273 ± 0.0066
same,peptide microarray binding signal,"[2]; peptide modifications: H3R2me2s H3K4me3, binder concentration: 10 nM",0.0555 ± 0.0092
same,peptide microarray binding signal,"[2]; peptide modifications: H3R2me2s H3K4me3, binder concentration: 100 nM",0.0641 ± 0.027
same,peptide microarray binding signal,[3]; [5],0.674 ± 0.053
same,peptide microarray binding signal,[3]; [6],0.326 ± 0.034
same,peptide microarray binding signal,[4]; [5],0.228 ± 0.057
same,peptide microarray binding signal,[4]; [6],0.113 ± 0.034
ARTKQTARKSTG [H3 1-13 A Rme2s T Kme2 Q T A R K S T G],peptide microarray binding signal,"[1]; peptide modifications: H3R2me2s H3K4me2, binder concentration: 50 nM",0.00476 ± 0.00032
same,peptide microarray binding signal,"[1]; peptide modifications: H3R2me2s H3K4me2, binder concentration: 500 nM",0.00814 ± 0.00041
same,peptide microarray binding signal,"[2]; peptide modifications: H3R2me2s H3K4me2, binder concentration: 10 nM",0.00967 ± 0.00038
same,peptide microarray binding signal,"[2]; peptide modifications: H3R2me2s H3K4me2, binder concentration: 100 nM",0.0142 ± 0.0012
same,peptide microarray binding signal,[3]; [7],0.0186 ± 0.0024
same,peptide microarray binding signal,[3]; [8],0.01061 ± 5.4e-05
same,peptide microarray binding signal,[4]; [7],0.00287 ± 0.00041
same,peptide microarray binding signal,[4]; [8],0.00225 ± 0.00017
ARTKQTARKSTGG [H3 1-13 A Rme2a T K Q Tph A R K S T G G],peptide microarray binding signal,"[1]; peptide modifications: H3R2me2a H3T6ph, binder concentration: 50 nM",0.00602 ± 7.4e-05
same,peptide microarray binding signal,"[1]; peptide modifications: H3R2me2a H3T6ph, binder concentration: 500 nM",0.015 ± 0.0011
same,peptide microarray binding signal,"[2]; peptide modifications: H3R2me2a H3T6ph, binder concentration: 10 nM",0.00549 ± 0.00043
same,peptide microarray binding signal,"[2]; peptide modifications: H3R2me2a H3T6ph, binder concentration: 100 nM",0.00964 ± 0.0013
same,peptide microarray binding signal,[3]; [9],0.00198 ± 0.00026
same,peptide microarray binding signal,[3]; [10],0.0032 ± 0.00025
same,peptide microarray binding signal,[4]; [9],0.00112 ± 3.5e-05
same,peptide microarray binding signal,[4]; [10],0.000923 ± 1.9e-05
ARTKQTARKSTGG [H3 1-13 A Rme2s Tph K Q T A R K S T G G],peptide microarray binding signal,"[1]; peptide modifications: H3R2me2s H3T3ph, binder concentration: 50 nM",0.0063 ± 0.00015
same,peptide microarray binding signal,"[1]; peptide modifications: H3R2me2s H3T3ph, binder concentration: 500 nM",0.0137 ± 0.00078
same,peptide microarray binding signal,"[2]; peptide modifications: H3R2me2s H3T3ph, binder concentration: 10 nM",0.00424 ± 0.00025
same,peptide microarray binding signal,"[2]; peptide modifications: H3R2me2s H3T3ph, binder concentration: 100 nM",0.0153 ± 0.003
same,peptide microarray binding signal,[3]; [11],0.00264 ± 0.0012
same,peptide microarray binding signal,[3]; [12],0.00228 ± 0.00028
same,peptide microarray binding signal,[4]; [11],0.000982 ± 0.00014
same,peptide microarray binding signal,[4]; [12],0.00075 ± 1.6e-05
ARTKQTARKSTGG [H3 1-13 A Rme2s T K Q T A R Kme2 S T G G],peptide microarray binding signal,"[1]; peptide modifications: H3R2me2s H3K9me2, binder concentration: 50 nM",0.0159 ± 0.001
same,peptide microarray binding signal,"[1]; peptide modifications: H3R2me2s H3K9me2, binder concentration: 500 nM",0.0381 ± 0.00096
same,peptide microarray binding signal,"[2]; peptide modifications: H3R2me2s H3K9me2, binder concentration: 10 nM",0.0245 ± 0.00098
same,peptide microarray binding signal,"[2]; peptide modifications: H3R2me2s H3K9me2, binder concentration: 100 nM",0.0463 ± 0.005
same,peptide microarray binding signal,[3]; [13],0.0401 ± 0.0015
same,peptide microarray binding signal,[3]; [14],0.0397 ± 0.0042
same,peptide microarray binding signal,[4]; [13],0.0557 ± 0.0055
same,peptide microarray binding signal,[4]; [14],0.0282 ± 0.0014
ARTKQTARKSTGG [H3 1-13 A Rme2s T K Q Tph A R K S T G G],peptide microarray binding signal,"[1]; peptide modifications: H3R2me2s H3T6ph, binder concentration: 50 nM",0.00476 ± 0.00012
same,peptide microarray binding signal,"[1]; peptide modifications: H3R2me2s H3T6ph, binder concentration: 500 nM",0.0109 ± 0.00039
same,peptide microarray binding signal,"[2]; peptide modifications: H3R2me2s H3T6ph, binder concentration: 10 nM",0.002745 ± 2.7e-05
same,peptide microarray binding signal,"[2]; peptide modifications: H3R2me2s H3T6ph, binder concentration: 100 nM",0.0193 ± 0.0028
same,peptide microarray binding signal,[3]; [15],0.000774 ± 1.9e-05
same,peptide microarray binding signal,[3]; [16],0.00097 ± 2e-05
same,peptide microarray binding signal,[4]; [15],0.000876 ± 2.6e-05
same,peptide microarray binding signal,[4]; [16],0.000461
ARTKQTARKSTGG [H3 1-13 A Rme2s T Kme Q T A R K S T G G],peptide microarray binding signal,"[1]; peptide modifications: H3R2me2s H3K4me1, binder concentration: 50 nM",0.00815 ± 0.00038
same,peptide microarray binding signal,"[1]; peptide modifications: H3R2me2s H3K4me1, binder concentration: 500 nM",0.0162 ± 0.0009
same,peptide microarray binding signal,"[2]; peptide modifications: H3R2me2s H3K4me1, binder concentration: 10 nM",0.00573 ± 0.00037
same,peptide microarray binding signal,"[2]; peptide modifications: H3R2me2s H3K4me1, binder concentration: 100 nM",0.0481 ± 0.011
same,peptide microarray binding signal,[3]; [17],0.0368 ± 0.009
same,peptide microarray binding signal,[3]; [18],0.0228 ± 0.00057
same,peptide microarray binding signal,[4]; [17],0.00405 ± 0.0004
same,peptide microarray binding signal,[4]; [18],0.00329 ± 0.00019
ARTKQTARKSTGG [H3 1-13 A Rme2a T K Q T A R K S T G G],peptide microarray binding signal,"[1]; peptide modifications: H3R2me2a, binder concentration: 50 nM",0.0208 ± 0.00057
same,peptide microarray binding signal,"[1]; peptide modifications: H3R2me2a, binder concentration: 500 nM",0.0355 ± 0.025
same,peptide microarray binding signal,"[2]; peptide modifications: H3R2me2a, binder concentration: 10 nM",0.00889 ± 0.00042
same,peptide microarray binding signal,"[2]; peptide modifications: H3R2me2a, binder concentration: 100 nM",0.0186 ± 0.0037
same,peptide microarray binding signal,[3]; [19],0.0031 ± 0.00032
same,peptide microarray binding signal,[3]; [20],0.0016 ± 7.1e-05
same,peptide microarray binding signal,[4]; [19],0.00127 ± 7.4e-05
same,peptide microarray binding signal,[4]; [20],0.000634
ARTKQTARKSTGG [H3 1-13 A Rme2a T K Q T A R Kme2 S T G G],peptide microarray binding signal,"[1]; peptide modifications: H3R2me2a H3K9me2, binder concentration: 50 nM",0.169 ± 0.018
same,peptide microarray binding signal,"[1]; peptide modifications: H3R2me2a H3K9me2, binder concentration: 500 nM",0.197 ± 0.0079
same,peptide microarray binding signal,"[2]; peptide modifications: H3R2me2a H3K9me2, binder concentration: 10 nM",0.06 ± 0.00075
same,peptide microarray binding signal,"[2]; peptide modifications: H3R2me2a H3K9me2, binder concentration: 100 nM",0.0848 ± 0.012
same,peptide microarray binding signal,[3]; [21],0.0133 ± 0.0025
same,peptide microarray binding signal,[3]; [22],0.0229 ± 0.0084
same,peptide microarray binding signal,[4]; [21],0.0303 ± 0.0053
same,peptide microarray binding signal,[4]; [22],0.0191 ± 0.0015
ARTKQTARKSTGG [H3 1-13 A Rme2s T K Q T A R Kac S T G G],peptide microarray binding signal,"[1]; peptide modifications: H3R2me2s H3K9ac, binder concentration: 50 nM",0.0127 ± 0.00045
same,peptide microarray binding signal,"[1]; peptide modifications: H3R2me2s H3K9ac, binder concentration: 500 nM",0.0427 ± 0.0013
same,peptide microarray binding signal,"[2]; peptide modifications: H3R2me2s H3K9ac, binder concentration: 10 nM",0.0451 ± 0.0015
same,peptide microarray binding signal,"[2]; peptide modifications: H3R2me2s H3K9ac, binder concentration: 100 nM",0.0681 ± 0.0061
same,peptide microarray binding signal,[3]; [23],0.0383 ± 0.0035
same,peptide microarray binding signal,[3]; [24],0.0308 ± 0.0052
same,peptide microarray binding signal,[4]; [23],0.0163 ± 0.0031
same,peptide microarray binding signal,[4]; [24],0.00836 ± 0.00038
